These results are taken from PubChem BioAssay (Tox21).

Test [1] can be described thus: A CellTox Green Cytotoxicity Assay to monitor cytotoxicity in HEK293 cells - 24 hour (AID 1224875). Further: nearly all actives have a fitted effect of over 45% in size. Further: potency means the concentration at half of the fitted maximal effect. The following applies: CellTox Green fluorescence; series mostly up to 76.8 µM. A digest of the protocol:
(§1)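 Dead-cell fluorescence measured kinetically: asymmetric cyanine dye, HEK293, 600 cells/well, 5 h settle, 23 nL cpd/DMSO, 37 C, reads 0–40 h every 8 h.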

Test [2] can be described thus: qHTS RealTime-Glo MT Cell Viability Assay in HepG2 cells - 32 hour (AID 1224877). Further: nearly all actives have a fitted effect of over 55% in size. Further: potency means the concentration at half of the fitted maximal effect. The note with it: RealTime-Glo luminescence; series mostly up to 76.8 µM. A digest of the protocol: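 Luminescence read-out: viable HepG2 cells reduce a prosubstrate to a NanoLuc substrate, giving a signal proportional to live cell number. Reads taken at 0, 8, 16, 24, 32 and 40 h of compound exposure at 37 C.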

The nature of test [3]: qHTS RealTime-Glo MT Cell Viability Assay in HEK293 cells - 0 hour (AID 1224880). Further: top concentration of the series differs between compounds; nearly all actives have a fitted effect of over 45% in size. The note with it: RealTime-Glo luminescence; series mostly up to 76.8 µM. A digest of the protocol: (§2)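 600 HEK293 cells per well, dispensed already mixed with RealTime-Glo MT reagents. Compound dosing came 5 h later. The same wells were read for luminescence at 0, 8, 16, 24, 32 and 40 h of exposure at 37 C.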
(In qHTS, concentration-response curves come from the screen itself.)

Test [4] is described as follows: A CellTox Green Cytotoxicity Assay to monitor cytotoxicity in HEK293 cells - 32 hour (AID 1224881). Further: nearly all actives have a fitted effect of over 40% in size. Further: potency means the concentration at half of the fitted maximal effect. The note with it: CellTox Green fluorescence; series mostly up to 76.8 µM. A digest of the protocol: as §1
Test [5] is described as follows: A CellTox Green Cytotoxicity Assay to monitor cytotoxicity in HepG2 cells - 16 hour (AID 1224876). Further: nearly all actives have a fitted effect of over 45% in size. Further: potency means the concentration at half of the fitted maximal effect. The following applies: CellTox Green fluorescence; series mostly up to 76.8 µM. A digest of the protocol: (§3)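 First, HepG2 cells (600/well) mixed with reagent were plated; second, after 5 h at 37 C they received compounds via pintool; third, fluorescence was measured at 0 h through 40 h at 8 h intervals.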

The nature of test [6]: A CellTox Green Cytotoxicity Assay to monitor cytotoxicity in HepG2 cells - 24 hour (AID 1224878). Further: nearly all actives have a fitted effect of over 45% in size. Further: potency means the concentration at half of the fitted maximal effect. The note with it: CellTox Green fluorescence; series mostly up to 76.8 µM. A digest of the protocol: as §3
Test [7] can be described thus: A CellTox Green Cytotoxicity Assay to monitor cytotoxicity in HepG2 cells - 40 hour (AID 1224879). Further: nearly all actives have a fitted effect of over 40% in size. Further: potency means the concentration at half of the fitted maximal effect. The following applies: CellTox Green fluorescence; series mostly up to 76.8 µM. A digest of the protocol: as §3
Test [8] can be described thus: A CellTox Green Cytotoxicity Assay to monitor cytotoxicity in HepG2 cells - 0 hour (AID 1224882). Further: nearly all actives have a fitted effect of over 35% in size. Further: potency means the concentration at half of the fitted maximal effect. The following applies: CellTox Green fluorescence; series mostly up to 76.8 µM. A digest of the protocol:
as §3

A short description of test [9]: A CellTox Green Cytotoxicity Assay to monitor cytotoxicity in HepG2 cells - 32 hour (AID 1224883). Further: nearly all actives have a fitted effect of over 50% in size. Further: potency means the concentration at half of the fitted maximal effect. The note with it: CellTox Green fluorescence; series mostly up to 76.8 µM. A digest of the protocol: as §3
Test [10] can be described thus: qHTS RealTime-Glo MT Cell Viability Assay in HEK293 cells - 40 hour (AID 1224874). Further: potency means the concentration at half of the fitted maximal effect; nearly all actives have a fitted effect of over 50% in size. The following applies: RealTime-Glo luminescence; max response: stronger effect = lower value. A digest of the protocol:
as §2

Results filed as inconclusive are left out. Calls of active or inactive are those of the source. The call rests on the fitted dose curve; in most records, active means well fitted curve in the direction sought with a large enough effect in the repeat runs; inconclusive means weak or mixed curves; inactive means no such curve, though single readings can be large; an effect the other way counts as inactive or inconclusive.

As for `CC(C)(C)c1ccc(OC2CCCCC2O)cc1` (stereo not given), the Potency in test [1] is 54.9 µM (active); in test [4] it was 49 µM (active). For the same molecule, the Potency result in test [2] and in test [3] was “inactive” throughout.

Consider `CCNc1nc(NC(C)(C)C)nc(OC)n1`, for which the Potency entry in [1], in test [5], in test [2], in [6], in [7] and in [3] was “inactive” throughout. Besides, the Potency result in test [8] and in test [9] was “inactive” throughout.

As to `O=C1c2ccccc2C(=O)c2c(Cl)cccc21`, the Potency result in test [5], in test [2], in test [6], in [7], in test [3] and in [8] was “inactive” throughout. Moreover, in test [9], the Potency entry is “inactive”.

With `COc1ccc2ccccc2c1`, the Potency entry in test [3] was “inactive”.

`NCc1cccc(C2CCN(C(=O)c3ccc(C#Cc4ccccc4F)o3)CC2)c1`: the Potency is 38.9 µM (active) in [5]; 38.9 µM (active) in [6]; 43.6 µM (active) in [7]; 49 µM (active) in test [4]; 43.6 µM (active) in test [9]. Further, the Potency entry in test [3] and in test [8] was “inactive” each time.

With `CCCCCCCC1CCC(=O)O1` (stereo not given), the Potency entry in test [3] is “inactive”.

On to `CCCCCCCCCCCCCCCCCCNC(=O)OC1CCN(C(=O)OC[C@H](COC(=O)N(Cc2cccc[n+]2CC)C(=O)c2ccccc2OC)OC)CC1`, for which the Potency in test [10] is 9.52 µM (active). For the same molecule, the Potency result in test [3] and in test [8] was “inactive” each time.

Consider `C=COCCCC`, for which the Potency result in [1], in test [5], in test [2], in test [6], in test [7] and in test [8] was “inactive” throughout. In test [9], the Potency result was “inactive”.

Take `CCCOC(=O)c1ccc(O)cc1`: the Potency result in test [1], in test [5], in test [2], in test [6], in test [3] and in test [4] was “inactive” each time. For the same molecule, the Potency entry in [8] and in test [9] was “inactive” in each case.

For `CCN(CC)c1ccc2c(c1)Oc1cc(N(CC)CC)ccc1C21OC(=O)c2ccccc21`, the Potency in test [5] was 23.9 µM (active); in test [7] it was 23.9 µM (active); in test [4] it was 19 µM (active); in test [9] it was 23.9 µM (active). Besides, the Potency result in test [2] and in test [3] was “inactive” throughout.

Consider `Cc1ccc(C2OC[C@@H]3OC(c4ccc(C)cc4)O[C@H]([C@H](O)CO)[C@@H]3O2)cc1` (stereo not given in full), for which the Potency entry in test [5], in test [2], in [6], in test [7], in [8] and in test [9] was “inactive” in each case.

`CN1CCN(CCCN2c3ccccc3Sc3ccc(Cl)cc32)CC1`: the Potency in test [5], in test [2], in test [6], in [7] and in [9] was 23.9 µM (active) each time. Moreover, the Potency result in test [8] is “inactive”.

Regarding `CCN(CC)c1ccc(C=O)cc1`, the Potency result in [5], in [2], in test [7], in test [4] and in test [9] was “inactive” in each case.

In the case of `CN(C/C=C/c1ccccc1)Cc1cccc2ccccc12`, the Potency in [1] is 19 µM (active); in test [5] it was 23.9 µM (active); in test [6], 23.9 µM (active); in [7], 21.3 µM (active); in test [8], 19 µM (active); in test [9], 23.9 µM (active). Besides, in test [3], the Potency result is “inactive”.

As for `CC(=O)N(C)C`, the Potency entry in test [3] was “inactive”.

As for `CC1=C(/C=C/C(C)=C/C=C/C(C)=C\C(=O)O)C(C)(C)CCC1`, the Potency entry in test [5], in test [2], in [3] and in test [8] was “inactive” each time. Moreover, the Potency in [7] is 55.1 µM (active).

Regarding `C1CCSC1`, the Potency result in [1], in test [5], in test [2], in test [6], in test [7] and in [3] was “inactive” each time. In addition, the Potency entry in [4], in test [8] and in [9] was “inactive” throughout.

Take `Nc1cccnc1N`: the Potency result in test [1], in test [5], in test [2], in [6], in test [7] and in [3] was “inactive” throughout. Further, the Potency result in test [4], in test [8] and in test [9] was “inactive” throughout.
